Residues, ends and D or L forms follow the SMILES beside them. *: point of attachment. Cbz = O=C(OCc1ccccc1)*; CH2Cl = ClC*
Legend:
[1] = biological target: Tumor necrosis factor receptor superfamily member 10B (Homo sapiens) (UniProt O14763); assay: viability loss of caspase-8 NB7 cells with TRAIL – with/without TRAIL, luminescence panel, confirmation (AID 651596); settings: NB7 neuroblastoma + caspase-8, TRAIL sensitization, NB7 Caspase-8, with TRAIL, mean of runs, at 10 µM, stronger effect = higher value
[2] = as above; settings: NB7 neuroblastoma + caspase-8, without TRAIL, NB7 Caspase-8, without TRAIL, mean of runs, at 10 µM

Tumor necrosis factor receptor superfamily member 10B (Homo sapiens), sequence (O14763 whole entry, looked up): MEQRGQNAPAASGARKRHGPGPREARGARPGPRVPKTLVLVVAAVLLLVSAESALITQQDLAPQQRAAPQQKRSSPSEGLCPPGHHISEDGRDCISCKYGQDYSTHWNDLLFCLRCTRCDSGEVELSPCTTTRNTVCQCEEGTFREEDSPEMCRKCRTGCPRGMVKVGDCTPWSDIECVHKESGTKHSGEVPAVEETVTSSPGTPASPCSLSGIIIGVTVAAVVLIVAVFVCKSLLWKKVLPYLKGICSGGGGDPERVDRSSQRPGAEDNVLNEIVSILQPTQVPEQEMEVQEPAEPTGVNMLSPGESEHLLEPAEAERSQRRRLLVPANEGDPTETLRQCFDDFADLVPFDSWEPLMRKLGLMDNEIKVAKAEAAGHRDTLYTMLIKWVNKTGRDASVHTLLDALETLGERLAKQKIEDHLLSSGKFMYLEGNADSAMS

Compound	activity [1] [%]	activity [2] [%]
CC(C)CC(NC(=O)OCc1ccccc1)C(=O)NC(Cc1ccccc1)C(=O)CCl (stereo not drawn) (Cbz-Leu-Phe-CH2Cl; configuration not given here)	62.3	98
Oc1ccc(-c2nc3ccccc3s2)cc1	47.5	47.9
CCCCn1c(SCC(=O)Nc2nnc(CC)s2)nc2c1c(=O)n(C)c(=O)n2C	68	70.1
c1ccc(-c2nnc3sc(CN4CCC5(CC4)OCCO5)cn23)cc1	57.7	60.9
CCc1ccc(-c2cc(C(=O)N/N=C/c3c[nH]c4ccccc34)[nH]n2)cc1	41.6	52.2
COc1cccc(C(=O)Oc2c(CN3CCOCC3)cc(Cl)c3cccnc23)c1	49	60.3
O=C(COc1ccc(Cl)cc1Cl)Nc1ccccc1F	54.9	40.5
NC(=O)c1ccsc1NC(=O)c1ccc2c(c1)CCCC2	89.5	86.7
O=C(Nc1ccc(Cl)cc1)Nc1ccccc1C(=O)O	58.3	45.1
CC1CCN(c2ccc(-c3ccc(NC(=O)C(F)(F)F)cc3)nn2)CC1	94.6	96
Cc1ccc(-c2cn3c(=O)cc(C)[nH]c3n2)cc1	80.5	79.5
Cc1cccnc1NC(=O)c1sc2ccccc2c1Cl	33.3	23.5
CC(C)Nc1ccc(-n2nc3ccccc3[n+]2[O-])cc1	62.5	61
O=C(Cn1ncc(Cl)c(Cl)c1=O)NC1CCCCC1	98	98.5
Nc1nc(-c2ccc(-c3ccccc3)cc2)cs1	51.2	50.7
O=C(Nc1cc2ccccc2oc1=O)c1ccccc1	54.1	52
Cc1onc(-c2ccccc2Cl)c1C(=O)O/N=C(\N)c1ccccc1	99	98.1
Cc1ccc(C(=O)Oc2ccc(C(=O)COC(=O)c3cnccn3)cc2)cc1	19.9	31.6
NC(=O)c1c(NC(=O)c2cc3ccccc3o2)sc2c1CCC2	56	42.8
COc1ccc2oc(C(=O)Nc3nc4ccccc4[nH]3)c(C)c2c1	89.7	85.3
Cc1ccccc1Nc1nc(N)nc(CCl)n1	98.5	96.2
COCCN(C(=O)COC(=O)c1c(NC(C)=O)sc(C)c1C)c1c(N)n(Cc2ccccc2)c(=O)[nH]c1=O	58.8	65.8

Compound	activity [1] [%]	activity [2] [%]
O=C(C[C@H]1C/C=C\C[C@@H](NC(=O)OCC2c3ccccc3-c3ccccc32)C(=O)O[C@@H](c2ccccc2)CNC1=O)N[C@H](CO)Cc1ccccc1	64.2	43.2
CC(/C=N/NC(=O)c1nn(C)c(C)c1Br)=C\c1ccccc1	72.4	74.6
Cc1ccc(/C(N)=N/OC(=O)c2ccc(C)cc2Cl)cc1	97.3	96.4
C/C(Cn1nnc([N+](=O)[O-])n1)=N\NC(=O)c1ccccc1O	43.8	51
CCOC(=O)c1c(C)nc2c3ccccc3ccn12	51.9	58.9
O=C(Nc1ccc(O)cc1)c1ccc(NC(=O)c2cccs2)cc1	85.2	84.8
CCOc1ccc(C(=O)Nc2ccc3[nH]ncc3c2)cc1	82.6	82.7
CC(=O)c1c(C)[nH]c(C(=O)Nc2ccccn2)c1C	31.1	31.1
COC(=O)c1ccccc1NC(=O)c1nc(S(=O)(=O)Cc2ccccc2)ncc1Cl	84.1	99.6
Cc1ccc(-c2nnc(NC(=O)c3ccco3)o2)c(C)c1	70.7	58.6
Cc1ccc(C(=O)c2no[n+]([O-])c2C(=O)c2ccc(C)cc2)cc1	98	92
CCN(CC)c1ccc(/C=N/NC(=O)c2ccccn2)cc1	57.3	45.4
COc1ccccc1NC(=O)c1nc(S(=O)(=O)Cc2ccccc2)ncc1Cl	90.7	99.2
Cc1ccc(C(=O)Nc2nc3ccccc3c(=O)s2)cc1	80.8	80
COc1ccc(-c2cc3ccccc3c(=O)o2)cc1	49.4	56.6
Cn1sc(NC(=O)c2ccc(Cl)cc2)nc1=O	68.4	67
CCCc1ccc(-c2cc(C(=O)Nc3ccc([N+](=O)[O-])cn3)c3ccccc3n2)cc1	43.2	33.6
Cc1ccc(C(=O)N/N=C\c2ccc[nH]2)cc1[N+](=O)[O-]	80.7	79.4
CC(C)n1c(/C=C/c2ccccc2)nc2ccccc21	63.2	69.3
C=CCOc1ccccc1CN(C(=O)CCl)c1ccc2c(c1)OCO2	99	98.1
CC(C)Oc1ccc(C(=O)NC2=NCCS2)cc1	57.7	61.8
O=C(NCc1ccccc1)c1c(Cl)nc(Cl)c(Cl)c1Cl	99.8	99.9
